Source: PubChem BioAssay AID1159580 (chemical genetic matrix, 2015)
In all, about 5,500 compounds went through this assay and about 2,000 (36%) were called active. Another 18% or so got no clear call; they are omitted. Cut-off read from the data, not from the text of the source: active = normalized growth mostly below about 0.91 (no sharp cut-off); inconclusive = no clear call, values can overlap the other calls; inactive = mostly above about 0.92. This is one part of the list.

Test: chemical genetic growth profiling, strain panel (AID 1159580);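 note: tested at 20 µM; growth read once vehicle control cultures reached saturation at 30 °C; 1 = growth at the plate median or of vehicle wells; lower values mean less growth of the strain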
Conditions: S. cerevisiae deletion strains, growth OD

Measured: normalized growth

Cc1cc(=O)c2c(O)c(C)c(O)cc2o1
inactive: locus YAL021C, strain ccr4, active compounds read low 1 | locus YAL026C, strain drs2, active compounds read low 1.04 | locus YAL030W, strain snc1, active compounds read low 1.02 | locus YBL061C, strain skt5, active compounds read low 1.02 | locus YBR009C, strain hhf1, active compounds read low 1.01 | locus YBR021W, strain FUR4, active compounds read low 0.91 | locus YBR023C, strain chs3, active compounds read low 1.03 | locus YBR171W, strain sec66, active compounds read low 1.03 | locus YBR229C, strain ROT2, active compounds read low 1.02 | locus YBR231C, strain swc5, active compounds read low 1.02 | locus YBR279W, strain paf1, active compounds read low 1.01 | locus YCL011C, strain gbp2, active compounds read low 1.04 | locus YCL016C, strain dcc1, active compounds read low 1.01 | locus YCL029C, strain bik1, active compounds read low 0.975 | locus YCL069W, strain vba3, active compounds read low 1.02 | locus YCR088W, strain abp1, active compounds read low 1.02 | locus YDL005C, strain med2, active compounds read low 1.02 | locus YDL035C, strain GPR1, active compounds read low 0.978 | locus YDL040C, strain nat1, active compounds read low 1.01 | locus YDL074C, strain BRE1, active compounds read low 0.973 | locus YDL101C, strain DUN1, active compounds read low 0.991 | locus YDL134C, strain PPH21, active compounds read low 0.983 | locus YDL185W, strain tfp1, active compounds read low 0.983 | locus YDL192W, strain arf1, active compounds read low 0.954 | locus YDR001C, strain nth1, active compounds read low 1.02 | locus YDR069C, strain doa4, active compounds read low 1.02 | locus YDR101C, strain arx1, active compounds read low 0.957 | locus YDR137W, strain rgp1, active compounds read low 1.03 | locus YDR159W, strain sac3, active compounds read low 1.03 | locus YDR162C, strain NBP2, active compounds read low 0.922 | locus YDR195W, strain ref2 1.01 | locus YDR297W, strain sur2, active compounds read low 1.01 | locus YDR318W, strain mcm21, active compounds read low 0.95 | locus YDR334W, strain swr1, active compounds read low 1.01 | locus YDR335W, strain msn5, active compounds read low 1.04 | locus YDR388W, active compounds read low 0.988 | locus YDR392W, strain spt3, active compounds read low 1.04 | locus YDR502C, strain sam2, active compounds read low 0.935 | locus YEL003W, strain gim4, active compounds read low 1.02 | locus YEL037C, strain rad23, active compounds read low 1.03 | locus YEL061C, strain CIN8 (second series), active compounds read low 1.01 | locus YEL061C, strain CIN8, active compounds read low 1 | locus YER015W, strain faa2, active compounds read low 1.02 | locus YER016W, strain bim1, active compounds read low 1.01 | locus YER110C, active compounds read low 0.96 | locus YER111C, strain swi4, active compounds read low 1.03 | locus YER155C, strain BEM2 (second series), active compounds read low 1.04 | locus YER155C, strain BEM2, active compounds read low 1.02 | locus YER167W, strain BCK2, active compounds read low 1.01 | locus YFR010W, strain ubp6, active compounds read low 1.04 | locus YGL078C, strain dbp3, active compounds read low 0.949 | locus YGL086W, strain mad1, active compounds read low 0.967 | locus YGL167C, strain pmr1, active compounds read low 1.03 | locus YGL173C, strain kem1, active compounds read low 1.02 | locus YGL227W, strain vid30, active compounds read low 1.02 | locus YGL240W, strain doc1, active compounds read low 1.01 | locus YGL248W, strain PDE1, active compounds read low 0.997 | locus YGL253W, strain hxk2, active compounds read low 1.02 | locus YGR078C, strain PAC10, active compounds read low 0.963 | locus YGR135W, strain pre9, active compounds read low 0.932 | locus YGR252W, strain gcn5, active compounds read low 0.815 | locus YHR013C, strain ard1, active compounds read low 1.07 | locus YHR027C, strain rpn1, active compounds read low 1.03 | locus YHR079C, strain IRE1 (second series), active compounds read low 0.978 | locus YHR094C, strain hxt1, active compounds read low 0.984 | locus YHR129C, strain ARP1, active compounds read low 1 | locus YHR142W, strain chs7, active compounds read low 1.04 | locus YHR200W, strain rpn10, active compounds read low 0.958 | locus YIL066C, strain RNR3, active compounds read low 1.02 | locus YIL073C, strain SPO22, active compounds read low 0.999 | locus YIL125W, strain kgd1, active compounds read low 0.986 | locus YIR030C, strain dcg1, active compounds read low 0.99 | locus YJL092W, strain hpr5, active compounds read low 1.02 | locus YJL095W, strain BCK1 (second series), active compounds read low 1.02 | locus YJL095W, strain BCK1, active compounds read low 0.934 | locus YJL115W, strain asf1, active compounds read low 1.03 | locus YJL129C, strain trk1, active compounds read low 1.01 | locus YJL134W, strain LCB3, active compounds read low 1.01 | locus YJL154C, strain vps35, active compounds read low 1.03 | locus YJL164C, strain tpk1, active compounds read low 1.01 | locus YJL166W, strain qcr8, active compounds read low 1.01 | locus YJL168C, strain set2, active compounds read low 0.994 | locus YJL187C, strain SWE1 (second series), active compounds read low 0.971
